Measurements from PubChem BioAssay AID1159580 (chemical genetic matrix, 2015).
Values joined by “and” are separate entries in the source; they are usually repeats but may differ in a detail not shown here. Identical values can stand only once. In all, about 5,500 compounds went through this assay and about 2,000 (36%) were called active. About 18% were inconclusive and are not listed. Some of the results follow. Values without a mark were called inactive. Cut-off read from the data, not from the text of the source: active = normalized growth mostly below about 0.91 (no sharp cut-off); inconclusive = no clear call, values can overlap the other calls; inactive = mostly above about 0.92.

Assay: chemical genetic growth profiling, strain panel (AID 1159580);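 note: tested at 20 µM; growth read once vehicle control cultures reached saturation at 30 °C; 1 = growth at the plate median or of vehicle wells; lower values mean less growth of the strain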
Conditions: S. cerevisiae deletion strains, growth OD

COc1ccc2c(c1)OC[C@@H](Cc1ccc(OC)c(OC)c1)[C@H]2O
normalized growth (locus YAL013W, strain DEP1, active compounds read low): 0.986 | normalized growth (locus YAL021C, strain ccr4, active compounds read low): 0.993 | normalized growth (locus YAL026C, strain drs2, active compounds read low): 1.02 | normalized growth (locus YAL030W, strain snc1, active compounds read low): 1.01 | normalized growth (locus YBL061C, strain skt5, active compounds read low): 1 | normalized growth (locus YBR009C, strain hhf1, active compounds read low): 0.993 | normalized growth (locus YBR021W, strain FUR4, active compounds read low): 1.06 | normalized growth (locus YBR023C, strain chs3, active compounds read low): 0.999 | normalized growth (locus YBR171W, strain sec66, active compounds read low): 1.01 | normalized growth (locus YBR229C, strain ROT2, active compounds read low): 1 | normalized growth (locus YBR231C, strain swc5, active compounds read low): 1.01 | normalized growth (locus YBR279W, strain paf1, active compounds read low): 1.02 | normalized growth (locus YCL011C, strain gbp2, active compounds read low): 1.01 | normalized growth (locus YCL016C, strain dcc1, active compounds read low): 1 | normalized growth (locus YCL029C, strain bik1, active compounds read low): 0.953 | normalized growth (locus YCL061C, strain MRC1, active compounds read low): 0.98 | normalized growth (locus YCL069W, strain vba3, active compounds read low): 1.01 | normalized growth (locus YCR088W, strain abp1, active compounds read low): 0.999 | normalized growth (locus YDL005C, strain med2, active compounds read low): 0.999 | normalized growth (locus YDL035C, strain GPR1, active compounds read low): 0.984 | normalized growth (locus YDL040C, strain nat1, active compounds read low): 0.991 | normalized growth (locus YDL074C, strain BRE1, active compounds read low): 0.995 | normalized growth (locus YDL101C, strain DUN1, active compounds read low): 1 | normalized growth (locus YDL134C, strain PPH21, active compounds read low): 1.06 | normalized growth (locus YDL185W, strain tfp1, active compounds read low): 0.943 | normalized growth (locus YDL192W, strain arf1, active compounds read low): 0.967 | normalized growth (locus YDR001C, strain nth1, active compounds read low): 1 | normalized growth (locus YDR069C, strain doa4, active compounds read low): 0.992 | normalized growth (locus YDR101C, strain arx1, active compounds read low): 0.981 | normalized growth (locus YDR137W, strain rgp1, active compounds read low): 0.806 (active) | normalized growth (locus YDR159W, strain sac3, active compounds read low): 0.939 | normalized growth (locus YDR162C, strain NBP2, active compounds read low): 1.01 | normalized growth (locus YDR195W, strain ref2): 1 | normalized growth (locus YDR297W, strain sur2, active compounds read low): 1 | normalized growth (locus YDR318W, strain mcm21, active compounds read low): 0.981 | normalized growth (locus YDR334W, strain swr1, active compounds read low): 1.02 | normalized growth (locus YDR335W, strain msn5, active compounds read low): 1.01 | normalized growth (locus YDR388W, active compounds read low): 0.969 | normalized growth (locus YDR392W, strain spt3, active compounds read low): 0.929 | normalized growth (locus YDR502C, strain sam2, active compounds read low): 0.983 | normalized growth (locus YEL003W, strain gim4, active compounds read low): 1.01 | normalized growth (locus YEL037C, strain rad23, active compounds read low): 1.01 | normalized growth (locus YEL061C, strain CIN8 (second series), active compounds read low): 1.01 | normalized growth (locus YEL061C, strain CIN8, active compounds read low): 0.99 | normalized growth (locus YER015W, strain faa2, active compounds read low): 1.01 | normalized growth (locus YER016W, strain bim1, active compounds read low): 1.01 | normalized growth (locus YER110C, active compounds read low): 0.978 | normalized growth (locus YER111C, strain swi4, active compounds read low): 1 | normalized growth (locus YER155C, strain BEM2 (second series), active compounds read low): 1.01 | normalized growth (locus YER155C, strain BEM2, active compounds read low): 0.984 | normalized growth (locus YER167W, strain BCK2, active compounds read low): 0.957 | normalized growth (locus YFR010W, strain ubp6, active compounds read low): 1.01 | normalized growth (locus YGL078C, strain dbp3, active compounds read low): 0.977 | normalized growth (locus YGL086W, strain mad1, active compounds read low): 0.989 | normalized growth (locus YGL167C, strain pmr1, active compounds read low): 1.01 | normalized growth (locus YGL173C, strain kem1, active compounds read low): 1.02 | normalized growth (locus YGL227W, strain vid30, active compounds read low): 0.999 | normalized growth (locus YGL240W, strain doc1, active compounds read low): 1.01 | normalized growth (locus YGL248W, strain PDE1, active compounds read low): 1.03 | normalized growth (locus YGL253W, strain hxk2, active compounds read low): 1 | normalized growth (locus YGR135W, strain pre9, active compounds read low): 0.99 | normalized growth (locus YGR252W, strain gcn5, active compounds read low): 1.01 | normalized growth (locus YHR013C, strain ard1, active compounds read low): 1.01 | normalized growth (locus YHR027C, strain rpn1, active compounds read low): 0.999 | normalized growth (locus YHR030C, strain SLT2, active compounds read low): 0.987 and 0.938 | normalized growth (locus YHR079C, strain IRE1 (second series), active compounds read low): 0.979 | normalized growth (locus YHR079C, strain IRE1, active compounds read low): 0.956 | normalized growth (locus YHR094C, strain hxt1, active compounds read low): 0.978 | normalized growth (locus YHR129C, strain ARP1, active compounds read low): 0.994 | normalized growth (locus YHR142W, strain chs7, active compounds read low): 0.975 | normalized growth (locus YHR200W, strain rpn10, active compounds read low): 0.966 | normalized growth (locus YIL066C, strain RNR3, active compounds read low): 1.01 | normalized growth (locus YIL073C, strain SPO22, active compounds read low): 0.919 | normalized growth (locus YIR030C, strain dcg1, active compounds read low): 0.955 | normalized growth (locus YJL092W, strain hpr5, active compounds read low): 1.01 | normalized growth (locus YJL095W, strain BCK1 (second series), active compounds read low): 1.01 | normalized growth (locus YJL095W, strain BCK1, active compounds read low): 1.04 and 0.939 | normalized growth (locus YJL115W, strain asf1, active compounds read low): 1.01 | normalized growth (locus YJL129C, strain trk1, active compounds read low): 0.956 | normalized growth (locus YJL134W, strain LCB3, active compounds read low): 0.991 | normalized growth (locus YJL154C, strain vps35, active compounds read low): 1.01 | normalized growth (locus YJL164C, strain tpk1, active compounds read low): 0.993 | normalized growth (locus YJL166W, strain qcr8, active compounds read low): 1.01 | normalized growth (locus YJL168C, strain set2, active compounds read low): 0.997 | normalized growth (locus YJL187C, strain SWE1 (second series), active compounds read low): 1.01 | normalized growth (locus YJL187C, strain SWE1, active compounds read low): 1 | normalized growth (locus YJR043C, strain POL32, active compounds read low): 1.01
